Reference: PubChem BioAssay (NCI)
The panel holds about 79,000 compounds, 15% with a hit somewhere; the sample as a whole holds those more often. Calls of active or inactive are those of the source. No stated cut-off is given here; in the data, active means growth inhibition above about 70%; inactive means the rest.

How the values were obtained:
[1] = NCI Yeast Anticancer Drug Screen. Data for the rad52 strain (AID 147);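 further: 0% = growth of vehicle-treated control cultures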; conditions: S. cerevisiae rad52 mutant growth inhibition, active compounds read high
How it was run: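 Read-out: growth inhibition versus vehicle-treated controls. Cells were a DNA repair-deficient yeast strain treated with compounds.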

[2] = NCI Yeast Anticancer Drug Screen. Data for the wt1 strain (AID 149);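 further: 0% = growth of vehicle-treated wt1 cultures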; conditions: S. cerevisiae wt1 strain (SPY 50644) growth inhibition, active compounds read high
How it was run: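 Measured: growth of wt1 yeast under compound versus vehicle treatment, reported as inhibition.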

[3] = NCI Yeast Anticancer Drug Screen. Data for the rad50EPP+ strain (AID 151);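 further: 0% = growth of vehicle-treated control cultures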; conditions: S. cerevisiae rad50 mutant strain, active compounds read high
How it was run: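 Growth inhibition read against vehicle controls in rad50EPP+ yeast, a strain altered in DNA damage repair, after compound exposure.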

[4] = NCI Yeast Anticancer Drug Screen. Data for the mgt1 strain (AID 153); conditions: S. cerevisiae mgt1 mutant growth inhibition, active compounds read high
How it was run: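 mgt1 yeast grown with test compound; read-out is growth inhibition versus vehicle-treated cultures.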

[5] = NCI Yeast Anticancer Drug Screen. Data for the rad50 strain (AID 155);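 further: 0% = growth of vehicle-only cultures of the same strain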; conditions: S. cerevisiae rad50 strain growth inhibition, active compounds read high
How it was run: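 Growth of the mutant yeast was measured after compound exposure and referenced to vehicle-treated cultures.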

[6] = NCI Yeast Anticancer Drug Screen. Data for the mec2-1 strain (AID 157); conditions: S. cerevisiae mec2-1 strain, active compounds read high
How it was run: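 Yeast mec2-1 mutant treated with compound. Readout: growth inhibition vs vehicle controls.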

[7] = NCI Yeast Anticancer Drug Screen. Data for the rad14 strain (AID 159);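 further: 0% = growth of vehicle-treated control cultures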; conditions: S. cerevisiae rad14 strain growth inhibition, active compounds read high
How it was run: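 Here, inhibition of yeast growth was measured after compound exposure, using a strain with a genetic defect in DNA damage repair and vehicle-treated cultures as the reference.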

[8] = NCI Yeast Anticancer Drug Screen. Data for the sgs1 mgt1 strain (AID 161);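 further: 0% = growth of cultures given vehicle only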; conditions: S. cerevisiae sgs1 mgt1 strain, active compounds read high
How it was run: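 Read-out: growth inhibition vs vehicle controls. Cells: mutant yeast strain deficient in DNA damage repair.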

[9] = NCI Yeast Anticancer Drug Screen. Data for the CLN2oe strain (AID 163);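 further: 0% = growth of vehicle-only control cultures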; conditions: S. cerevisiae CLN2oe strain, active compounds read high
How it was run: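 Read-out: yeast growth inhibition, expressed relative to vehicle-only controls. The strain bears an engineered cell-cycle alteration.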

[10] = NCI Yeast Anticancer Drug Screen. Data for the cln2 rad14 strain (AID 165);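 further: 0% = growth equal to vehicle treated cultures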; conditions: S. cerevisiae cln2 rad14 strain, active compounds read high
How it was run: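 cln2 rad14 yeast strain; compound exposure; growth inhibition read vs vehicle controls.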

[11] = NCI Yeast Anticancer Drug Screen. Data for the bub3 strain (AID 167); conditions: S. cerevisiae bub3 mutant strain, active compounds read high
How it was run: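 Whole-cell yeast assay. The mutant strain was incubated with compounds, and growth inhibition was determined by comparison with vehicle-treated cells.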

[12] = NCI Yeast Anticancer Drug Screen. Data for the wt2 strain (AID 169);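 further: 0% = growth of vehicle-treated yeast cultures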; conditions: S. cerevisiae wt2 strain growth inhibition, active compounds read high
How it was run: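 Read-out: growth inhibition versus vehicle-treated control cultures after compound exposure of the yeast strain.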

[13] = NCI Yeast Anticancer Drug Screen. Data for the mlh1 strain (AID 171);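 further: 0% = growth of vehicle-treated control cultures of the same strain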; conditions: S. cerevisiae mlh1 strain growth inhibition, active compounds read high
How it was run: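 Read-out: growth inhibition versus vehicle controls. Strain: engineered yeast with a defined DNA repair or cell cycle defect, compound-treated.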

[14] = NCI Yeast Anticancer Drug Screen. Data for the sgs1 strain (AID 173);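 further: 0% = growth of vehicle-only control cultures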; conditions: S. cerevisiae sgs1 mutant, active compounds read high
How it was run: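 Read-out: yeast growth inhibition relative to vehicle controls, following compound exposure of a strain with a defined DNA repair/cell cycle alteration.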

[15] = NCI Yeast Anticancer Drug Screen. Data for the mlh1 rad18 strain (AID 175); conditions: S. cerevisiae mlh1 rad18 strain growth inhibition, active compounds read high
How it was run: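 Yeast w/ defined DNA-repair lesions; compound exposure; growth vs vehicle controls → % inhibition.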

[16] = NCI Yeast Anticancer Drug Screen. Data for the rad18 strain (AID 177); conditions: S. cerevisiae rad18 mutant growth inhibition, active compounds read high
How it was run: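 Readout: growth inhibition vs vehicle controls. Cells: genetically altered yeast strain, DNA repair defect.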

[17] = at 5.0 µM (retest, dose inferred, filed as 0.5)
[18] = at 50.0 µM (retest, dose inferred, filed as 5.0)

Measured: growth inhibition

O=C1c2ccccc2CCC1(Br)Br
active: [1]; at 11.0 µM 81% | [1]; at 33.0 µM 99% | [1]; at 100.0 µM 99% | [2]; at 33.0 µM 99% | [2]; at 100.0 µM 99% | [3]; at 3.7 µM 82% | [3]; at 11.0 µM 97% | [3]; at 33.0 µM 99% | [3]; at 100.0 µM 99% | [4]; at 33.0 µM 99% | [4]; at 100.0 µM 99% | [5]; at 33.0 µM 99% | [5]; [18] 99% | [5]; at 50.0 µM 99.2% | [5]; at 100.0 µM 99% | [6]; at 11.0 µM 76% | [6]; at 33.0 µM 99% | [6]; [18] 100% | [6]; at 50.0 µM 99.3% | [6]; at 100.0 µM 99% | [7]; at 33.0 µM 99% | [7]; at 100.0 µM 99% | [8]; [18] 99% | [8]; at 50.0 µM 99.2% | [9]; at 11.0 µM 93% | [9]; at 33.0 µM 99% | [9]; at 100.0 µM 99% | [10]; [18] 100% | [10]; at 50.0 µM 99.4% | [11]; at 11.0 µM 74% | [11]; at 33.0 µM 99% | [11]; [18] 99% | [11]; at 50.0 µM 99.2% | [11]; at 100.0 µM 99% | [12]; at 33.0 µM 99% | [12]; at 100.0 µM 99% | [13]; at 11.0 µM 72% | [13]; at 33.0 µM 99% | [13]; at 100.0 µM 99% | [14]; at 11.0 µM 76% | [14]; at 33.0 µM 99% | [14]; at 100.0 µM 99% | [15]; [17] 85% | [15]; [18] 99% | [15]; at 50.0 µM 99.3%
inactive: [1]; at 1.2 µM 11% | [1]; at 3.7 µM 27% | [2]; at 1.2 µM 1% | [2]; at 3.7 µM 11% | [2]; at 11.0 µM 36% | [3]; at 1.2 µM 55% | [4]; at 1.2 µM 2% | [4]; at 3.7 µM 11% | [4]; at 11.0 µM 53% | [5]; at 1.2 µM 11% | [5]; at 3.7 µM 22% | [5]; [17] 50% | [5]; at 11.0 µM 69% | [6]; at 1.2 µM 9% | [6]; at 3.7 µM 21% | [6]; [17] 21% | [7]; at 1.2 µM 7% | [7]; at 3.7 µM 14% | [7]; at 11.0 µM 51% | [8]; [17] 63% | [9]; at 1.2 µM 9% | [9]; at 3.7 µM 13% | [10]; [17] 18% | [11]; at 1.2 µM 1% | [11]; at 3.7 µM 15% | [11]; [17] 61% | [12]; at 1.2 µM 5% | [12]; at 3.7 µM 13% | [12]; at 11.0 µM 62% | [13]; at 1.2 µM 7% | [13]; at 3.7 µM 13% | [14]; at 1.2 µM 13% | [14]; at 3.7 µM 23%

COc1cccc(C(c2cc3c(cc2O)OCO3)N2CCOCC2)c1OC (stereo not drawn)
inactive: [1]; at 1.2 µM -2% | [1]; at 3.7 µM 2% | [1]; at 11.0 µM 4% | [1]; at 33.0 µM 23% | [1]; at 100.0 µM 28% | [2]; at 1.2 µM -2% | [2]; at 3.7 µM -2% | [2]; at 11.0 µM -2% | [2]; at 33.0 µM 0% | [2]; at 100.0 µM 3% | [3]; at 1.2 µM -6% | [3]; at 3.7 µM -7% | [3]; at 11.0 µM 0% | [3]; at 33.0 µM 11% | [3]; at 100.0 µM 56% | [4]; at 1.2 µM -3% | [4]; at 3.7 µM -5% | [4]; at 11.0 µM 0% | [4]; at 33.0 µM -3% | [4]; at 100.0 µM 4% | [5]; at 1.2 µM -1% | [5]; at 3.7 µM 2% | [5]; [17] -3% | [5]; at 11.0 µM 1% | [5]; at 33.0 µM 14% | [5]; [18] 48% | [5]; at 50.0 µM 42.1% | [5]; at 100.0 µM 46% | [6]; at 1.2 µM -1% | [6]; at 3.7 µM -1% | [6]; [17] -1% | [6]; at 11.0 µM -2% | [6]; at 33.0 µM -2% | [6]; [18] -9% | [6]; at 100.0 µM 37% | [7]; at 1.2 µM 0% | [7]; at 3.7 µM 4% | [7]; at 11.0 µM 7% | [7]; at 33.0 µM 10% | [7]; at 100.0 µM 21% | [8]; [17] 7% | [8]; at 50.0 µM 42.5% | [9]; at 1.2 µM -4% | [9]; at 3.7 µM -3% | [9]; at 11.0 µM -4% | [9]; at 33.0 µM 5% | [9]; at 100.0 µM 19% | [10]; [17] 1% | [10]; [18] 3% | [10]; at 50.0 µM -30.1% | [11]; at 1.2 µM -4% | [11]; at 3.7 µM -4% | [11]; [17] -13% | [11]; at 11.0 µM -9% | [11]; at 33.0 µM 4% | [11]; [18] 56% | [11]; at 50.0 µM 45% | [11]; at 100.0 µM 11% | [12]; at 1.2 µM -3% | [12]; at 3.7 µM -6% | [12]; at 11.0 µM 5% | [12]; at 33.0 µM 0% | [12]; at 100.0 µM -3% | [13]; at 1.2 µM -3% | [13]; at 3.7 µM -1% | [13]; at 11.0 µM 4% | [13]; at 33.0 µM 7% | [13]; at 100.0 µM 32% | [14]; at 1.2 µM -6% | [14]; at 3.7 µM -7% | [14]; at 11.0 µM 8% | [14]; at 33.0 µM 10% | [14]; at 100.0 µM 60% | [16]; at 1.2 µM -3% | [16]; at 3.7 µM 0% | [16]; at 11.0 µM 4% | [16]; at 33.0 µM 10% | [16]; at 100.0 µM 36%
active: [6]; at 50.0 µM 83.8% | [8]; [18] 79%
